Assay results: the GenesisPotency data set
Screen size: about 290,000 compounds; about 3,000 (1%) were called active. Rule as the data show it: active = inhibition mostly above about 36% (no sharp cut-off); inactive = mostly below about 34%. This excerpt belongs to a sample that is enriched for actives.

target: T1, Nucleotide-binding oligomerization domain-containing protein 1, Homo sapiens (UniProt Q9Y239); test: inhibition of NOD1-driven NF-kB reporter – cell-based, luminescence, uHTS, primary screen (AID 1578)
T1 sequence (whole entry): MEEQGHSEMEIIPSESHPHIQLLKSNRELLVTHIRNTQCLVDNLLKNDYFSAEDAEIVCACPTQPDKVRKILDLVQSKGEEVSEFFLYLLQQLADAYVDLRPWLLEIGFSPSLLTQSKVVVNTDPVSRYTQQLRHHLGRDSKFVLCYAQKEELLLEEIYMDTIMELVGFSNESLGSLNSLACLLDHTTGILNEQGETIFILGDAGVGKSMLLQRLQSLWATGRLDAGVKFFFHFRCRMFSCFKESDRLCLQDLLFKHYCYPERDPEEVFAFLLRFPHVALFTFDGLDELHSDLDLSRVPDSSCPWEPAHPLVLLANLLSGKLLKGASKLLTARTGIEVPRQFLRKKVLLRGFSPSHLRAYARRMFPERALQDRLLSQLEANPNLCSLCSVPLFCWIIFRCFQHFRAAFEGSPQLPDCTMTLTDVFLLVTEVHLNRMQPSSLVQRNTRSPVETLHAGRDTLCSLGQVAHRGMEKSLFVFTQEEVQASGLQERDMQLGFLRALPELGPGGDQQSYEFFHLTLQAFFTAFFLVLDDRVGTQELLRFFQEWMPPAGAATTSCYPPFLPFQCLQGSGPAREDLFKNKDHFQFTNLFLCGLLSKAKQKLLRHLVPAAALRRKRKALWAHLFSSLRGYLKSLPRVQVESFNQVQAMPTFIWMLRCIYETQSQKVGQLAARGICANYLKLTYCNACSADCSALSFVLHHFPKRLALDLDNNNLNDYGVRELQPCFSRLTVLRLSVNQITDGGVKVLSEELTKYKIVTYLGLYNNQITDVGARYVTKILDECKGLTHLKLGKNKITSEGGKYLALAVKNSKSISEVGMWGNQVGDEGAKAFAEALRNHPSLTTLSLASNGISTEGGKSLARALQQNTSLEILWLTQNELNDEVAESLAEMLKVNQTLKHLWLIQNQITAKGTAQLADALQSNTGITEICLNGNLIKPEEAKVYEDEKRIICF

Row | SMILES | outcome
1 | COc1ccc(-n2nc(C#N)c(Cl)cc2=O)cc1 | active
2 | COc1ccc(C(=O)N/N=C(\c2ccccc2)c2ccccn2)cc1 | active
3 | CCOc1ccccc1CNC(=O)Cn1nc(C)c2c(C)n(-c3ccc(C)cc3)nc2c1=O | active
4 | O=C(Nc1cc(C(F)(F)F)cc(C(F)(F)F)c1)Nc1cnn(-c2ccc([N+](=O)[O-])cc2)c1C(F)(F)F | active
5 | COc1ccccc1-c1nnc(SCC(=O)Nc2nc(-c3ccccc3)cs2)n1C | active
6 | CCOc1cc(C)c(Cl)cc1S(=O)(=O)n1nnc2ccccc21 | active
7 | CCOC(=O)c1sc(NC(=O)c2cc(-c3ccccc3)nc3ccccc23)c(C#N)c1C | active
8 | COc1ccc2cc3c(N)nn(C(=O)Cc4ccccc4OC)c3nc2c1 | active
9 | N#CC1=C(N)N2C(=C(C#N)C1c1cccc(Br)c1)Nc1ccccc12 (stereo not drawn) | active
10 | COc1cc(/C=C/c2ccc3cccc(O)c3n2)cc(OC)c1OC | active
11 | Cc1cccc(CS(=O)(=O)c2ncc(Cl)c(C(=O)Nc3nnc(C(C)C)s3)n2)c1 | active
12 | CCCN(CC(=O)Nc1ccccc1C)C(=O)CCl | active
13 | COc1ccc2cc3c(N)nn(C(=O)C4CCC(C(C)(C)C)CC4)c3nc2c1 (stereo not drawn) | active
14 | CC1=C(C(=O)OCc2ccc3c(c2)OCO3)C(c2ccc(F)cc2)NC(=O)N1 (stereo not drawn) | active
15 | Cc1ccc(CS(=O)(=O)c2ncc(Cl)c(C(=O)Nc3nnc(C(C)C)s3)n2)cc1 | active
16 | CCOC(=O)COc1ccc2ccccc2c1/C=C/[N+](=O)[O-] | active
17 | O=C(CSc1nnnn1C1CC2CCC1C2)Nc1ccnc2ccccc12 (stereo not drawn) | active
18 | Nc1ncc(Br)cc1S(=O)(=O)Nc1cc(C(F)(F)F)cc(C(F)(F)F)c1 | active
19 | O=C(N/N=C/c1ccc([N+](=O)[O-])s1)c1cccc(Br)c1 | active
20 | Cc1cc(C)c(C(=O)/C=C/c2cccc3ccccc23)c(=O)[nH]1 | active
21 | C/C(=N\NC(=O)c1ccc(F)cc1)c1ccccn1 | active
22 | COc1cccc(N2CCN(c3ncnc4c3[nH]c3ccc(F)cc34)CC2C)c1 (stereo not drawn) | active
23 | OCCCNc1nccc(-c2cc(Nc3cccc(Cl)c3)ncn2)n1 | active

Row | SMILES | outcome
24 | Cc1ccc(-n2nc3c(=O)n(CC(=O)NC(C)CCc4ccccc4)nc(C)c3c2C)cc1 (stereo not drawn) | active
25 | CCOC(=O)c1ccc(NC(=O)Cn2ncc(Cl)c(Cl)c2=O)cc1 | active
26 | Cc1c(CCC(=O)O)c(=O)oc2cc3oc4c(c3cc12)CCCC4 | active
27 | COc1ccc(-c2cc(C(F)(F)F)nc(S(C)(=O)=O)n2)cc1 | active
28 | Cc1ccc(N(Cc2cc(=O)[nH]c3ccccc23)C(=O)CCl)c(C)c1 | active
29 | CCn1c(Oc2ccccc2F)nc2c1c(=O)n(C)c(=O)n2C | active
30 | CCc1ccc(NC(=O)c2cnc(N3CCN(c4ccccn4)CC3)c3ccccc23)cc1 | active
31 | CN(C)CC(CCC(CN(C)C)C(=O)c1ccccc1)C(=O)c1ccccc1.Cl (stereo not drawn) | active
32 | O=C(N/N=C/c1ccccn1)c1ccc(Cl)c(Cl)c1 | active
33 | CC(C)(C)c1cc(NC(=O)CCl)n(-c2ccccc2)n1 | active
34 | CCCC(Oc1ccc(Br)cc1)c1nc2c3cc(OC)c(OC)cc3nc(=S)n2[nH]1 (stereo not drawn) | active
35 | O=C(Nc1ccccc1C(=O)Nc1nnc(C(F)(F)F)s1)c1ccccc1 | active
36 | C/C(=N\NC(=O)c1cc(-c2cccs2)nc2ccccc12)c1ccccn1 | active
37 | C=C1C(=O)[C@@]23[C@H](O)C[C@@H]4C(C)(C)CC[C@H](O)[C@@]4(C)[C@@H]2CC[C@@H]1[C@H]3O | active
38 | Cc1ccc(S(=O)(=O)c2ncccc2[N+](=O)[O-])cc1 | active
39 | Cc1ccc2oc(Nc3nc(-c4ccccc4)cc(=O)[nH]3)nc2c1 | active
40 | CCOC(=O)c1sc(NC(=O)CSc2n[nH]c(-c3ccccc3)n2)c(C#N)c1C | active
41 | CCn1c(=O)c2c(cnn2C)c2ccccc21 | active
42 | COc1ccc(N(C(=O)CCl)C(C(=O)NCCc2ccccc2)c2cccs2)cc1 (stereo not drawn) | active
43 | O=[N+]([O-])c1ccc(O)c(-c2cc(C(F)(F)F)nc(-c3ccccc3)n2)c1 | active
44 | N#Cc1c2ccc(O)cc2n2ccccc12 | active
45 | CCOc1ccc(Nc2ncnc3ccc([N+](=O)[O-])cc23)cc1 | active
46 | N#C/C(=C\C=C\c1ccccc1[N+](=O)[O-])C(=O)NC1CCCCC1 | active

Row | SMILES | outcome
47 | O=S(=O)(Nc1nc2ccccc2nc1N1CCN(c2ccccc2F)CC1)c1ccc(Cl)cc1 | active
48 | Oc1c(Cl)cc(Cl)cc1/C=C/c1ccc2cccc(O)c2n1 | active
49 | O=C(c1nnsc1S(=O)(=O)c1ccc(Cl)cc1)N1CCOCC1 | active
50 | Cn1c(=NC(=O)CCl)sc2ccccc21 | active
51 | O=C(Nc1ccc(Oc2ccccc2)cc1)C1CCN(c2c3c(nc4ncnn24)CCC3)CC1 | active
52 | COc1ccccc1N1CCN(C(=O)C2CCCN(S(=O)(=O)c3ccc4c(c3)oc(=O)n4C)C2)CC1 (stereo not drawn) | active
53 | Cc1c(C(=O)Nc2nc3ccccc3[nH]2)oc2ccc(Br)cc12 | active
54 | COc1ccc(NC(=O)/C(Cl)=C(/Cl)S(=O)Cc2ccc(C)cc2)cn1 (stereo not drawn) | active
55 | CCCN(CCC)c1ncnc2nc[nH]c12 | active
56 | Cc1cc(Br)ccc1NC(=O)c1cnc(N2CCN(c3ccccn3)CC2)c2ccccc12 | active
57 | CC(C)c1ccc(-n2c(-c3ccccc3)c[n+]3c2CCc2ccccc2-3)cc1.[Br-] | active
58 | Cc1ccc(-c2nn(-c3ccccc3)cc2/C=N/NC(=O)c2ccc(Br)o2)cc1 | active
59 | O=C(Oc1c(-c2ccccc2)c(=O)n2c3c(cccc13)CC2)c1ccc(Cl)cc1 | active
60 | Cc1cccc(-n2c(SCC(=O)N3CCC(C(=O)O)CC3)nc3ccccc3c2=O)c1C | active
61 | Br.CCCCCCCCCCn1c2c(c(=N)c3c1CCC3)CCC2 | active
62 | COc1ccccc1C(=O)Nc1nc(-c2ccc(S(=O)(=O)N3CCOCC3)cc2)cs1 | active
63 | Oc1ccc(CCNc2ncnc3ccc(Cl)cc23)cc1 | active
64 | Br.O=[N+]([O-])c1ccc(N/N=C/c2sc(N3CCOCC3)nc2-c2ccccc2)c(S(=O)(=O)Nc2ccc(Cl)cc2)c1 | active
65 | Cc1cc(C)c(C)c(S(=O)(=O)N2CCN(c3ncnc4sc(C)c(C)c34)CC2)c1C | active
66 | O=C(/C(=C/c1ccc(Cl)cc1)c1nc2ccccc2[nH]1)c1cccs1 | active
67 | Cc1ccccc1-n1nnnc1Sc1nnnn1-c1ccccc1 | active
68 | CC(C)(C)OC(=O)NCCc1nnc(S(=O)(=O)Cc2ccc(Cl)cc2Cl)o1 | active
